This note sets out measurements from PubChem BioAssay (NCATS).

Assay [1] can be described thus: P-glycoprotein substrates identified in KB-8-5-11 adenocarcinoma cell line, qHTS therapeutic library screen (AID 1346987). Note: nearly all actives have a fitted effect of over 65% in size. Note: potency is the fitted concentration of half-maximal effect. The essentials:
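KB-8-5-11: colchicine-selected sub-line of KB-3-1 over-expressing P-gp; assay medium lacked colchicine. 72 h drug exposure at 37 degree C, CellTiter-Glo.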
A general note: Quantitative high-throughput screening tests each substance at several concentrations.

Assay [2] in a line: Primary qHTS for inhibitors of nuclear receptor binding SET domain protein 2 (NSD2) in an isogenic RCH-ACV NSD2 p.E1099K mutant (9B) (AID 1645876). Note: nearly all actives have a fitted effect of over 70% in size. Note: potency is the fitted concentration of half-maximal effect.
A short description of assay [3]: Primary qHTS for inhibitors of nuclear receptor binding SET domain protein 2 (NSD2) in an RCH-ACV wild type WT cells (2C) (AID 1645877). Note: potency is the fitted concentration of half-maximal effect; nearly all actives have a fitted effect of over 70% in size.
For assay [4], the target named is Glutathione peroxidase 1 (Homo sapiens) (UniProt P07203). Kind of assay: Primary qHTS Assay for Inhibitors of Recombinant Selenoprotein Glutathione Peroxidase 1 (GPX1) (AID 1845191). Note: nearly all actives have a fitted effect of over 65% in size. Note: potency is the fitted concentration of half-maximal effect. The gist of the method: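 10 nM GPX1 + cpd, 30 min RT; start w/ 1 mM GSH, 0.5 mM cumene hydroperoxide, 0.5 mM NADPH, 100 nM GR, 0.01% BSA; buffer 50 mM Tris-HCl pH 7.5, 2 mM EDTA, 150 mM NaCl; Fl 340/450, 0 & 15 min.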

Assay [5] addresses Cytochrome P450 3A4 (Homo sapiens) (UniProt P08684). Kind of assay: qHTS Assay for Inhibitors and Substrates of Cytochrome P450 3A4 (AID 884). Note: potency is the fitted concentration of half-maximal effect; nearly all actives have a fitted effect of over 50% in size. The gist of the method:
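20 nM human CYP3A4 with 25 uM Luciferin-PPXE (at KM) in 200 mM KPO4, preincubated 10 min with compound; NADPH regeneration started a 60 min RT reaction. Luciferin detected by luminescence, normalized to 57 uM ketoconazole as full inhibition.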

For assay [6] the target is unchanged. Kind of assay: qHTS Assay for Activators of Cytochrome P450 3A4 (AID 885). Note: nearly all actives have a fitted effect of over 65% in size. The essentials:
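20nM CYP3A4 + 25uM Luciferin-PPXE (=KM), 200mM KPO4; cpd 10 min RT; NADPH regen, 60 min RT; stop w/ detection buffer, 20 min; luminescence. Normalized to 57 uM ketoconazole.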

Assay [7] can be described thus: Confirmation and Secondary Assay for Modulators of Hemoglobin Beta Chain Splicing at IVS2 654 locus (AID 910).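 Note: HeLa cells stably carrying EGFP split by mutant beta-globin IVS2-654 intron; per-well total GFP intensity by laser scanning cytometry after 2-day treatment; % of control where 0% means no effect.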 The gist of the method:
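Readout: per-well total peak green fluorescence (488 nm ex, 500–520 nm em) from objects 5–250 µm, reflecting correct splicing of an EGFP-654 reporter. Compounds were applied for 2 days at 37 °C to overnight-plated HeLa EGFP-654 cells; controls were DMSO and 500 nM IVS2-654 PNA.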

Assay [8] in a line: Confirmation and Secondary Assay for Modulators of Hemoglobin Beta Chain Splicing at IVS2 705 locus (AID 930).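 Note: HeLa cells stably expressing the EGFP-705 splicing reporter; GFP fluorescence per well restored by corrected splicing of the IVS2-705 intron in EGFP; series mostly up to about 46 µM; % of control where 0% means no effect.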 The essentials:
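Per-well GFP, captured at 1 x 8 µm resolution with 488 nm excitation, served as the read-out for HeLa EGFP-705 cells incubated 2 days with test compound versus DMSO.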

Assay [9] addresses Ubiquitin carboxyl-terminal hydrolase 1 (Homo sapiens) (UniProt O94782). Kind of assay: Inhibitors of USP1/UAF1: Pilot qHTS (AID 504865).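 Note: rhodamine fluorescence freed from ubiquitin-rhodamine substrate followed over time; top concentration of the series differs between compounds; % is set by controls: 0 for no effect and ±100 for the full control effect; nearly all actives have a fitted effect of over 35% in size.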 The essentials: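 USP1/UAF1 complex (1nM) preincubated with compound 15 min at room temperature, then Ub-Rho substrate (150nM final) added. Fluorescence read kinetically at 480/540 nm, 6 reads every 60 seconds. Buffer: 50mM HEPES pH 7.8, 0.5mM EDTA, 0.1 mg/ml BSA, 1mM TCEP, 0.01% Tween-20.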

Assay [10] deals with Phospholipid hydroperoxide glutathione peroxidase GPX4 (Homo sapiens) (UniProt P36969). Kind of assay: Primary qHTS Assay for Inhibitors of Recombinant Selenoprotein Glutathione Peroxidase 4 (GPX4) (AID 1845192). Note: series mostly up to about 50 µM; % is set by controls: 0 for no effect and ±100 for the full control effect; nearly all actives have a fitted effect of over 65% in size. The note with it: outcome: dose series up to 50 µM unless noted. The gist of the method:
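NADPH consumption, followed by fluorescence at 340/450 nm between 0 and 15 min, reports GPX4 activity via coupled glutathione reductase (100 nM). Enzyme 200 nM was pre-exposed to compound 30 min; 0.5 mM cumene hydroperoxide and 1 mM GSH served as substrates.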

Assay [11] is described as follows: qHTS drug screen for cell cycle checkpoint inhibitors in PARPi-resistant BRCA-mutant ovarian cancer cell lines. (AID 1963452; calls by dose curve). The note with it: PEO1/OlaR viability, CellTiter-Glo luminescence, 96 h, stronger effect = lower value. The essentials:
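PEO1, PEO4 and PEO1/OlaR ovarian cancer cells, 600 per well, exposed 96 h at 37C to a dilution series. Viability read by CellTiter-Glo luminescence, normalized to DMSO and empty wells; activity summarized as Z-AUC.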

Assay [12] in a line: qHTS Assay for Identifying Gametocytocidal Compounds (AID 743244).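 Note: % is set by controls: 0 for no effect and ±100 for the full control effect; actives lower the fluorescent signal which means gametocytes are killed.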 As to conditions: P. falciparum 3D7 stage III-V gametocytes, alamarBlue, 72 h; max response: stronger effect = lower value. The gist of the method: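 Viability read-out was resazurin reduction (alamarBlue, 24 h) measured at Ex 525/Em 598 nm. Beforehand, late-stage (III-V) 3D7 P. falciparum gametocytes at 20,000 cells/well were incubated with compound 72 h at 37C under 5% CO2.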

Results filed as inconclusive are left out. Calls of active or inactive are those of the source. Unless noted, calls come from the whole dose curve; as a rule, active = well fitted curve in the direction sought with a large enough effect; inconclusive = small, poorly fitted or top-dose-only effect, or another doubt; inactive = no such curve, though single readings can be large; an effect the other way counts as inactive or inconclusive.

Chain of Glutathione peroxidase 1 (Homo sapiens) (P07203 whole entry, looked up): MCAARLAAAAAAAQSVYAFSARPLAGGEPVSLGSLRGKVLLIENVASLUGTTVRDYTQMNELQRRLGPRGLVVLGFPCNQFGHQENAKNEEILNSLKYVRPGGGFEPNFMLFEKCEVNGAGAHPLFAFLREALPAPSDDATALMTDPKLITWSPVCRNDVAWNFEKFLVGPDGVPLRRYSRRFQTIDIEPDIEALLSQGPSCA
Chain of Cytochrome P450 3A4 (Homo sapiens) (P08684 whole entry, looked up): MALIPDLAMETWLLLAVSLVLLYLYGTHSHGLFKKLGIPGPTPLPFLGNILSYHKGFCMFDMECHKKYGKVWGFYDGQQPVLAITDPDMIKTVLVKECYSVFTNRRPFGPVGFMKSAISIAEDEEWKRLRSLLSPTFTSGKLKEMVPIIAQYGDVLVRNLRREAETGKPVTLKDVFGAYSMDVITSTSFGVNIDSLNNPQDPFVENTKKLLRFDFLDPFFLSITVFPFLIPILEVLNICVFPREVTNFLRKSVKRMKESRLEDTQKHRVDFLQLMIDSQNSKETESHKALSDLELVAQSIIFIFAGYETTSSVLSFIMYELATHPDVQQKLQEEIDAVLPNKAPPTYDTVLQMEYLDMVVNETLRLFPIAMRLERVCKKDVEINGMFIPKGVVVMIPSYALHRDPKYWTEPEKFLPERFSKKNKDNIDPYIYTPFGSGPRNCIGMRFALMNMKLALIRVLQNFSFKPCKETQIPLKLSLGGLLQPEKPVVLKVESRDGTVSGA
Chain of Phospholipid hydroperoxide glutathione peroxidase GPX4 (Homo sapiens) (P36969 whole entry, looked up): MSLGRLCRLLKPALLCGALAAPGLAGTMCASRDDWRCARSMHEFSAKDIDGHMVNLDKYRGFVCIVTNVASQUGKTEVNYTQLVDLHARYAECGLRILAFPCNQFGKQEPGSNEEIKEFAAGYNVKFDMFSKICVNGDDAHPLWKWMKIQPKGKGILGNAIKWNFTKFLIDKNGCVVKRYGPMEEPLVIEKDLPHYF
Chain of Ubiquitin carboxyl-terminal hydrolase 1 (Homo sapiens) (O94782 whole entry, looked up): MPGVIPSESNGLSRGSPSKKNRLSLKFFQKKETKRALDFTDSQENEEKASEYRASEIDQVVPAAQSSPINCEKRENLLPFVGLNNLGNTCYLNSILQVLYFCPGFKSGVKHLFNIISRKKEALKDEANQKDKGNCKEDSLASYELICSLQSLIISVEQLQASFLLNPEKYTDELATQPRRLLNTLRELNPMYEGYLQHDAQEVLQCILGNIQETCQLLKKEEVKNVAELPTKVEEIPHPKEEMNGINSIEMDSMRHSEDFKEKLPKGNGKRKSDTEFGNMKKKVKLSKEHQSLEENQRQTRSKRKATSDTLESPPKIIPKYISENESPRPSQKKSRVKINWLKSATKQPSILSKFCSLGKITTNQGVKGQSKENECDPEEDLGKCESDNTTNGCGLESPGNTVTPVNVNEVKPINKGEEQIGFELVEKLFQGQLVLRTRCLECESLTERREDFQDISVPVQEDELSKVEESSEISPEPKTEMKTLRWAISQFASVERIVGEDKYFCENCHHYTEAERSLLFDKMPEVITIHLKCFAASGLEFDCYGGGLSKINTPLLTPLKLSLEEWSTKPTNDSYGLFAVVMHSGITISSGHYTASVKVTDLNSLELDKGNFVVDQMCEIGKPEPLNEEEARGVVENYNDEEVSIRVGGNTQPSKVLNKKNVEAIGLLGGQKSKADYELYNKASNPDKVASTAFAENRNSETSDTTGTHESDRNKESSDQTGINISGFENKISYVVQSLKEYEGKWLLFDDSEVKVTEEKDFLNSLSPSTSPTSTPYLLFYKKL

As for `O=C(c1ccc(-c2ccc(Cl)cc2)o1)N(Cc1ccccn1)c1ccc(N2CCNCC2)cc1`, the Potency result in [1] and in [4] was “inactive” throughout. For the same compound, the values for the Potency in assay [2] and in assay [3] were 13 µM (active) and 16.4 µM (active), respectively.
Consider `COc1cc(OC)c2ccc(=O)oc2c1`, for which the Potency in assay [5] is 31.6 µM (active); in assay [4], 25.5 µM (active). The Potency result in assay [6], in assay [9], in [1] and in assay [2] was “inactive” throughout. Further, the compound was classed as inactive in [7] and in assay [8].
On to `Cc1c[nH]c(/C=C2\C(=O)Nc3ccccc32)c1CCC(=O)O`, for which the Potency result in [1], in [4] and in assay [10] was “inactive” throughout. Moreover, the Potency in assay [2] was 14.8 µM (active); in assay [3], 18.6 µM (active). Further, the Z-AUC in assay [11] was 1.24 (inactive); in assay [11] (measured here: PEO1 parental Z-AUC) it was 1.05; in assay [11] (measured here: PEO4 Z-AUC), 1.31.
Consider `CCCCCCC(=O)O[C@H]1CC[C@H]2[C@@H]3CCc4cc(O)ccc4[C@H]3CC[C@]12C`, for which, in [12], the max response is -2.62% (inactive). Besides, in assay [1], the Potency was 7.31 µM (active). Besides, the Potency result in [4] was “inactive”.
